Experimental data taken from PMC4081100, “A DNA-binding-site landscape and regulatory network analysis for NAC transcription factors in Arabidopsis thaliana”.

Legend:
Test in all cases: universal protein binding microarray (PBM); transcription factors of Arabidopsis thaliana; high values mean tight binding
Conditions in all cases: protein: recombinant; tags: GST; chain copies: 2; dsDNA, one strand shown
GST-ANAC092(1-176) = biological target: T1, GST-ANAC092(1-176) (Arabidopsis thaliana, UniProt Q9FKA0 1-176)
T1 sequence: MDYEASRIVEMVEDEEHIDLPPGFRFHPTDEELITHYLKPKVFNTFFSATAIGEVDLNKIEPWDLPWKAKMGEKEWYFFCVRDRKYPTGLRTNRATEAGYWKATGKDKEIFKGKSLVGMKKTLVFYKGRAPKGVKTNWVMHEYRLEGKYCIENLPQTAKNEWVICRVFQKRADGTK
Summary of the method: (§1)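 Binding is expressed as the normalised enrichment score (E-score). Proteins carrying a GST tag, whether NAC-domain, full-length or DNA-binding-domain forms, were induced in cells, and zinc acetate was added for zinc-finger proteins. After purification on glutathione–Sepharose 4B and quantification by A280 or anti-GST western blot, each was applied in duplicate at 200 to 500 nM final to custom all-10-mer Agilent 4 × 180K arrays made double-stranded by primer extension. Gapped and ungapped 8-mers were scored.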

GST-NTL6(1-168) = GST-NTL6(1-168) (Arabidopsis thaliana, UniProt Q9SCK6 1-168)
Summary of the method: as §1

GST-ANAC019 NAC domain = biological target: T2, GST-ANAC019 NAC domain (Arabidopsis thaliana, UniProt Q9C932 14-162)
T2 sequence: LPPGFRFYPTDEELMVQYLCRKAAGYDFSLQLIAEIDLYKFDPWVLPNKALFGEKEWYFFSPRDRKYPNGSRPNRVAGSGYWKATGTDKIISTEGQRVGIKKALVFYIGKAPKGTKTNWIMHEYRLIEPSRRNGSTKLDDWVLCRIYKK
Summary of the method: as §1

GST-ANAC055(1-171) = biological target: T3, GST-ANAC055(1-171) (Arabidopsis thaliana, UniProt Q9LDY8 1-171)
T3 sequence: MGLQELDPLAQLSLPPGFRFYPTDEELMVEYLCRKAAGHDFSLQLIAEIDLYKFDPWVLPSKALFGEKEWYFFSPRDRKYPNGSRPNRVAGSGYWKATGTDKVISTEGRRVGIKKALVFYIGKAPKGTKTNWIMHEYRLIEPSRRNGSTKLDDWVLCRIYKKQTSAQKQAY
Summary of the method: as §1

GST-ATAF1 NAC domain = biological target: T4, GST-ATAF1 NAC domain (Arabidopsis thaliana, UniProt Q39013 7-158)
T4 sequence: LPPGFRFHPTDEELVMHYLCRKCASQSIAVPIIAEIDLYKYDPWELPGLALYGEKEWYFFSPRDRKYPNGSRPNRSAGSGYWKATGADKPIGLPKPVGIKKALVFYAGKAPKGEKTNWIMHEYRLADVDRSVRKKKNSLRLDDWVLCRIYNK
Summary of the method: as §1

[1] = biological target: T5, GST-ANAC092(1-285) full length (Arabidopsis thaliana, UniProt Q9FKA0 1-285)
T5 sequence: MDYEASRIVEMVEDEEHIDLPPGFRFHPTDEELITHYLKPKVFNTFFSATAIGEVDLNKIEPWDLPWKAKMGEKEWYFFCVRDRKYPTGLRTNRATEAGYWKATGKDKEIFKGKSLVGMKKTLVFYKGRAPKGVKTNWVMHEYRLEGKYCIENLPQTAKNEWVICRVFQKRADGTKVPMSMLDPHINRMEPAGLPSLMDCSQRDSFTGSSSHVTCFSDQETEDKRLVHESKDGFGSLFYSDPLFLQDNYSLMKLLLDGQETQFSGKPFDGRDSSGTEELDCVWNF
Summary of the method: as §1

GST-NAP(1-166) = biological target: T6, GST-NAP(1-166) (Arabidopsis thaliana, UniProt O49255 1-166)
T6 sequence: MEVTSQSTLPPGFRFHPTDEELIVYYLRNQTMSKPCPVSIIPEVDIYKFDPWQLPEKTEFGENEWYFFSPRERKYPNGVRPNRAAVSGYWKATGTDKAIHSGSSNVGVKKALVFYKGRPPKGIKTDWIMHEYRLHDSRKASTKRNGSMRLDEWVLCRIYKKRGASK
Summary of the method: as §1

GST-NST2(1-184) = biological target: T7, GST-NST2(1-184) (Arabidopsis thaliana, UniProt Q9M274 1-184)
T7 sequence: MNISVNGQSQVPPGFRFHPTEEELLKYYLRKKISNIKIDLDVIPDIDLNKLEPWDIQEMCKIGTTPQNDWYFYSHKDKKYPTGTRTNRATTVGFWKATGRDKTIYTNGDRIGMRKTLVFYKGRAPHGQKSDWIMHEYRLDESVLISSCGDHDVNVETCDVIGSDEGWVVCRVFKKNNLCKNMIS
Summary of the method: as §1

GST-NTL8 NAC domain = biological target: T8, GST-NTL8 NAC domain (Arabidopsis thaliana, UniProt Q9XIN7 14-156)
T8 sequence: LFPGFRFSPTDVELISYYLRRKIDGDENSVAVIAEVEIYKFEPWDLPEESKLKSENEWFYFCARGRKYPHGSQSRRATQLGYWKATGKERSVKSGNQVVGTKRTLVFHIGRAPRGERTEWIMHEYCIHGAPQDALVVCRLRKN
Summary of the method: as §1

GST-SND1(1-203) = biological target: T9, GST-SND1(1-203) (Arabidopsis thaliana, UniProt Q9LPI7 1-203)
T9 sequence: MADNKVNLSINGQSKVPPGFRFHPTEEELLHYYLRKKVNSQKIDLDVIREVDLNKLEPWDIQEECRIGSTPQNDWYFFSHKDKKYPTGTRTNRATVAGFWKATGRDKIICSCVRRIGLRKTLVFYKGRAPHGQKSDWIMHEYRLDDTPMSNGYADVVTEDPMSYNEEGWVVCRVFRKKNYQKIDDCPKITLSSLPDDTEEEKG
Summary of the method: as §1

GST-VND3 NAC domain = biological target: T10, GST-VND3 NAC domain (Arabidopsis thaliana, UniProt Q9FH59 12-162)
T10 sequence: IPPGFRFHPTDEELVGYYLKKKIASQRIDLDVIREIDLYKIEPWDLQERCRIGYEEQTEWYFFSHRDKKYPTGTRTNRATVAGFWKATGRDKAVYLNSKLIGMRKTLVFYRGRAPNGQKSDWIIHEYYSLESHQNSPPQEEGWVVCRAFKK
Summary of the method: as §1

GST-VND7 NAC domain = biological target: T11, GST-VND7 NAC domain (Arabidopsis thaliana, UniProt Q9C8W9 9-158)
T11 sequence: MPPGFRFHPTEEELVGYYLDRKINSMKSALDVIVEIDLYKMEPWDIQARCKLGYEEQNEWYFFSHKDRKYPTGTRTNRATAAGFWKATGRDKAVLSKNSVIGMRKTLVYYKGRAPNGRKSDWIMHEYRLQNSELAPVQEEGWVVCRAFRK
Summary of the method: as §1

Sequence of GST-NTL6(1-168) (Q9SCK6 1-168): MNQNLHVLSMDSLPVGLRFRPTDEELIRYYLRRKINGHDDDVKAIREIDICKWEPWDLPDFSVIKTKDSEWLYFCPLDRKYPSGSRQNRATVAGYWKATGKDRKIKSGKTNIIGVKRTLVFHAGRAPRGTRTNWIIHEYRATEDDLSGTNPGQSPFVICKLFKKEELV

Sequence	binding signal (GST-ANAC092(1-176)) [E-score]	binding signal (GST-NTL6(1-168)) [E-score]	binding signal (GST-ANAC019 NAC domain) [E-score]	binding signal (GST-ANAC055(1-171)) [E-score]	binding signal (GST-ATAF1 NAC domain) [E-score]	binding signal [1] [E-score]	binding signal (GST-NAP(1-166)) [E-score]	binding signal (GST-NST2(1-184)) [E-score]	binding signal (GST-NTL8 NAC domain) [E-score]	binding signal (GST-SND1(1-203)) [E-score]	binding signal (GST-VND3 NAC domain) [E-score]	binding signal (GST-VND7 NAC domain) [E-score]
ACGCAAAT	0.418	0.0591	0.268	0.232	0.262	0.42	0.235	0.265	0.0579	0.325	0.325	0.281
GTTACGTA	0.463	0.214	0.482	0.473	0.463	0.456	0.483	0.337	0.319	0.442	0.471	0.477
GTTGCGTA	0.486	0.184	0.461	0.431	0.415	0.49	0.477	0.465	0.216	0.495	0.452	0.466
AACGTAAC	0.335	0.15	0.15	0.212	0.253	0.37	0.315	0.324	0.143	0.419	0.278	0.269
CCACGTAA	0.359	0.0826	0.432	0.37	0.306	0.393	0.308	0.157	0.167	0.0962	0.326	0.341
CACGGAAG	0.372	0.0727	0.471	0.435	0.343	0.403	0.367	0.12	0.129	0.164	0.435	0.428
ACGGAAAC	0.325	0.205	0.412	0.388	0.209	0.345	0.305	0.242	0.243	0.191	0.349	0.361
GTTCCTTA	0.136	0.458	0.141	0.0564	0.151	0.237	0.117	0.139	0.329	0.376	0.249	0.147
AGGAAACG	0.207	0.125	0.0614	0.149	0.208	0.132	0.183	0.132	0.451	0.224	0.109	0.112
GGAGGTAA	0.079	0.202	0.0898	0.0701	0.137	0.122	0.146	0.106	0.435	0.19	0.139	0.0814
AAGTAAGC	0.284	0.404	0.104	0.158	0.199	0.358	0.0599	0.171	0.337	0.361	0.21	0.272
ATTGAGTA	0.329	0.135	0.143	0.176	0.251	0.365	0.0897	0.312	0.129	0.404	0.282	0.258
ACGTTTTC	0.382	0.196	0.248	0.304	0.336	0.401	0.29	0.32	0.225	0.322	0.303	0.327
GTGAAGAA	0.238	0.244	0.305	0.215	0.316	0.197	0.164	0.129	0.403	0.182	0.304	0.288
TTACGCAA	0.484	0.18	0.447	0.335	0.375	0.484	0.442	0.437	0.18	0.495	0.457	0.468
ACGCAAGT	0.424	0.121	0.277	0.295	0.295	0.444	0.356	0.291	0.0671	0.406	0.375	0.366
AACGTAAG	0.32	0.196	0.132	0.213	0.255	0.366	0.204	0.262	0.124	0.436	0.289	0.226
GCACGAAA	0.401	0.0615	0.253	0.197	0.165	0.441	0.245	0.0864	0.0576	0.211	0.173	0.145
AAGGTAAC	0.233	0.309	0.141	0.185	0.142	0.285	0.151	0.232	0.441	0.188	0.154	0.194
GTTTCGTA	0.375	0.0501	0.0919	0.15	0.173	0.405	0.185	0.163	0.0561	0.318	0.293	0.124
TACGTAAA	0.427	0.095	0.43	0.384	0.377	0.444	0.399	0.261	0.172	0.43	0.421	0.43
ACGTAACA	0.438	0.133	0.389	0.413	0.365	0.426	0.417	0.345	0.205	0.409	0.41	0.419
AATTCCGT	0.274	0.169	0.456	0.429	0.358	0.247	0.379	0.179	0.105	0.122	0.414	0.382
AAGTAAAG	0.275	0.432	0.107	0.168	0.189	0.32	0.0549	0.265	0.27	0.328	0.175	0.181
ACGTAAGC	0.42	0.133	0.453	0.406	0.352	0.449	0.428	0.298	0.205	0.368	0.437	0.431
AAGGGTAA	0.117	0.194	0.127	0.0999	0.0524	0.134	0.117	0.126	0.444	0.117	0.223	0.0677
GCGTAAAA	0.261	0.0562	0.15	0.087	0.185	0.247	0.0952	0.239	0.107	0.407	0.197	0.174
